Screening results as filed in PubChem.
This is a sample that favours compounds with a hit; in the whole collection about 19% have one here.
HT1080 IDH1KD tx – qHTS for induction of synthetic lethality in tumor cells producing 2HG: qHTS for the HT-1080-IDH1KD cell line; HT-1080 IDH1 knockdown viability, ATP luminescence, 48 h; Potency, µM (titrated, usually from 46.1 µM), without a hit: at the highest dose activity, negative = toxicity, usual class: cytotoxic; 2% of 360,000 active; AID 686971, 2013;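 further: potency means the concentration at half of the fitted maximal effect; 0% = DMSO wells and -100% = cell-free medium wells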
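In this qHTS, HT-1080 cells depleted of IDH1 are exposed for 48 h at 37 °C to compound titrations. Toxicity is scored from CellTiter-Glo luminescence, with DMSO as full viability and medium alone as none.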
TDP1 cell CPT – qHTS for Inhibitors of human tyrosyl-DNA phosphodiesterase 1 (TDP1): qHTS in cells in presence of CPT | 12% of 420,000 active | Potency, µM (top dose mostly 46.2 µM), inactives show at the highest dose activity change, negative = growth inhibition, most hits filed as inhibitors | chicken DT40 Tdp1-/-;hTDP1 cells + 20 nM CPT, ATP luminescence, 48 h; further: potency means the concentration at half of the fitted maximal effect; nearly all actives have a fitted effect of over 55% in size
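Chicken DT40 Tdp1-/- cells complemented with human TDP1, 400 cells/well, exposed to compounds plus 20 nM camptothecin for at least 48 h at 37 C; viability read as ATP content by CellTiter-Glo luminescence.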
IL1B secr inh – qHTS for Inhibitors of Inflammasome Signaling: IL-1-beta AlphaLISA Primary Screen. THP-1 LPS/ATP IL-1B secretion, AlphaLISA, 16 h; hits give low values. activity change, % at 57.5 µM. 4.7% of 360,000 active; in the data active means activity change below about -50%; inconclusive means mostly about -30% to -49%
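Secreted IL-1B measured by AlphaLISA bead assay after 16 h compound exposure of THP-1 cells; compounds (final up to 57.5 uM) added 1 h before LPS (250 ng/mL) and ATP (1.25 mM) stimulation; lower signal means less secretion.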
TDP1 cell noCPT – qHTS for Inhibitors of human tyrosyl-DNA phosphodiesterase 1 (TDP1): qHTS in cells in absence of CPT; 15% of 420,000 active; AID 686978, 2013; Potency, µM (doses to about 46.2 µM), inactives show at the highest dose activity change, negative = growth inhibition, most hits filed as inhibitors; DT40 Tdp1-/- hTDP1 cells, no CPT, ATP luminescence, 48 h; further: potency means the concentration at half of the fitted maximal effect; nearly all actives have a fitted effect of over 55% in size
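DT40 Tdp1-/-;hTDP1 cells, no CPT (DMSO vehicle only), 400 cells/well; compounds pin-transferred; ≥48 hr, 37 °C; CellTiter-Glo 30 min RT dark, luminescence read.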
HT1080NT lethal – qHTS for induction of synthetic lethality in tumor cells producing 2HG: qHTS for the HT-1080-NT fibrosarcoma cell line. HT-1080-NT fibrosarcoma viability, CellTiter-Glo ATP luminescence, 48 h. Potency, µM (doses to about 46.1 µM), inactives show at the top dose activity, negative = less viability, hits mostly cytotoxic. 1.6% of 360,000 active. AID 686970, 2013;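 further: NT is the 2HG producing partner of a matched IDH1 knockdown line; potency means the concentration at half of the fitted maximal effect; 0% = DMSO-treated cells and -100% = media-only wells without cells; nearly all actives have a fitted effect of over 55% in size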
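Viability by CellTiter-Glo luminescence after 48 h compound exposure at 37C of HT-1080-NT cells (750/well, RPMI, 5% FBS). % activity scaled between DMSO wells and medium-only wells, then curve-fitted and categorized by curve class.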
* marks the source's active call; other numbers are inactive results; ? = inconclusive; nt = no result given; [ ] = dose if it differs, or a comment. Unless noted, the call rests on the fitted dose curve; in most records, active means well fitted curve in the direction sought with a large enough effect; inconclusive means small, poorly fitted or top-dose-only effect, or another doubt; inactive means no such curve, though single readings can be large; an effect the other way counts as inactive or inconclusive. Unless noted, on the % scale 0 is the no-effect control and ±100 the full control effect.

SMILES	HT1080 IDH1KD tx	TDP1 cell CPT	IL1B secr inh	TDP1 cell noCPT	HT1080NT lethal
C#CCOCCOCCOCCNc1nc(N2CCN(C(=O)CCCCCCCCCCNC(=O)Cn3cc(CCCCCN)nn3)CC2)nc(N2CCN(C(=O)CCCCCCCCCCNC(=O)[C@@H]([C@H](C)O)n3cc(C)nn3)CC2)n1	-15%	?	-20	?	-5%
Cn1cc(CN2CCC(C(=O)Nc3cccc(-c4cscn4)c3)CC2)cn1	6%	-18%	28	2%	9%
S=C(NCCCc1ccccc1)NC1CCCCC1	-1%	?	-89*	?	?
COc1ccc(S(=O)(=O)Nc2ccc3c(c2)CCCN3S(=O)(=O)c2ccc(C)cc2)cc1F	nt	?	nt	21µM*	nt
Cc1[nH]nc(Nc2ccc(C(C)C)cc2)c1[N+](=O)[O-]	?	8%	-51*	?	-22%
CC(C)CNc1ncnc2onc(-c3ccc(Cl)cc3)c12	nt	-27%	nt	-25%	nt
COC(=O)c1c(NC(=O)COC(=O)CNC(=O)C2CCCCC2)sc(C)c1C	10%	-5%	23	?	10%
O=C(CSc1ccc(-c2nc3ccccc3[nH]2)cn1)Nc1ccc(S(=O)(=O)N2CCCC2)cc1	-6%	?	-8	13µM*	-13%
CC(C)C1N(c2ccccc2)C(N)=C(C#N)C1(C#N)C#N (stereo unspecified)	-3%	?	-14	23µM*	-8%
C/C(=N\NC(=O)C(=O)Nc1cc(C)ccc1C)c1ccncc1	0%	-6%	-5	-8%	-1%
CCNC(=O)C1(C)CCN(C(=O)c2ccc(OC)c(OC)c2)C1 (stereo unspecified)	-1%	-7%	12	-1%	5%
CC(C)(C)OC(=O)[C@H](Cc1ccccc1)NC(=O)c1nc[nH]c1C(=O)N1CCN(c2ccccc2)CC1	-13%	?	10	?	-7%
CCC1(C)Cc2c(sc3nc(SC)n(-c4ccc(C)cc4)c(=O)c23)CO1 (stereo unspecified)	nt	?	nt	15µM*	nt
COc1ccc(OC)c2[nH]c(=O)c(CCNC(=O)c3ccc(Br)o3)cc12	14%	?	?	?	-17%
OC(c1cccc(Cl)c1)c1nc(/C=C/c2ccccc2)cs1 (stereo unspecified)	?	?	24	?	-20%
CCOC(=O)c1c(NC(=O)CCC(=O)N(CC)CC)sc2c1CC(C)(C)OC2	?	?	0	?	3%
O=C(NCc1cccnc1)C(=O)NCC(c1cccnc1)N1CCN(c2ccc(F)cc2)CC1 (stereo unspecified)	nt	21µM*	nt	18µM*	nt
CCOc1ccccc1C(=O)NCC(=O)Nc1ccc2c(c1)OCO2	-2%	-20%	15	-7%	-28%
O=C(CCN1CCCCC1)c1ccccc1	3%	11µM*	-4	13µM*	10%
Cc1ccc2c(c1)C(=O)C(=O)N2CC(=O)OC(C)C	17%	5.2µM*	13	5.8µM*	27%
CC(=O)c1ccc(F)c(-c2cc(C)cc3c2OC(CNC(=O)c2ccnn2C)C3)c1 (stereo unspecified)	nt	23%[9.04 µM]	nt	-25%	nt
NC(c1ccccc1)c1csc(Nc2ccc(C(=O)c3ccccc3)cc2)n1 (stereo unspecified)	?	?	?	18µM*	?
Cc1cc(C)cc(OCC(O)CN2CCN(Cc3ccc4c(c3)OCO4)CC2)c1 (stereo unspecified)	-20%	13µM*	-5	21µM*	-10%
CCOC(=O)C1(CCCc2ccccc2)CCN(C(=O)Cc2nonc2C)CC1	-11%	?	?	?	1%
CCOC(=O)c1c(CN(CC)CC)n(C)c2cc(Br)c(O)cc12	1%	-11%	-5	?	12%
SMILES	HT1080 IDH1KD tx	TDP1 cell CPT	IL1B secr inh	TDP1 cell noCPT	HT1080NT lethal
CC(Cc1ccccc1)NC(=S)CN1CCCC1=S (stereo unspecified)	4%	-18%	-19	0%	-3%
COc1cc(C(=O)NNC(=O)c2ccc3ccccc3n2)cc(OC)c1OC	?	?	111	?	?
Cc1ccc2[nH]c3c(=O)n(CC(=O)N4CCCC(C)C4)ncc3c2c1 (stereo unspecified)	nt	?	nt	18µM*	nt
CC1(C)CC(=O)C2=C(C1)N(c1cccnc1)C(N)=C(C#N)C2c1cccs1 (stereo unspecified)	13%	5%	0	-2%	10%
COC(=O)COc1ccc2c(-c3ccc(OC)cc3)cc(=O)oc2c1	12%	0.41µM*	24	-2%	16%
O=C(Nc1nccs1)c1csc([C@H]2C[C@H](O)[C@@H](CO)O2)n1	8%	1%	34	2%	11%
COc1ccc2nc3sc(C(=O)NCCCN4CCc5ccccc5C4)cc3cc2c1	-13%	?	-27	16µM*	-12%
Cc1cccc(-n2nnc(C(=O)Nc3ccc(F)cc3)c2N)c1	-8%	?	-13	?	4%
CCOc1ccc(N2C(=O)Nc3ccc(Br)cc3C2(O)C(=O)NCCN(C)C)cc1 (stereo unspecified)	8%	0%	1	1%	7%
O=C(Oc1ccc(C(=S)N2CCOCC2)cc1)c1cccc(Cl)c1	19%	-8%	5	-5%	15%
CSc1ccccc1NC(=O)C(C)N(C)CC(=O)N1CCN(Cc2ccccc2)CC1 (stereo unspecified)	9%	?	2	21µM*	1%
Cc1ccc(/C=N\NC(=O)C2CN(S(=O)(=O)c3ccccc3)CCN2S(=O)(=O)c2ccccc2)cc1 (stereo unspecified)	3%	?	-5	18µM*	-6%
Cn1c(=O)c2cc(NC(=O)Nc3cccnc3)ccc2n1Cc1cccc(C(F)(F)F)c1	4%	?	49	?	5%
COc1ccc(N=Cc2ccc(-c3ccccc3)o2)cc1	?	-6%	-8	-20%	-23%
COc1ccc(NS(=O)(=O)c2ccc(C(=O)NCC3(N4CCOCC4)CCCCC3)cc2)cc1	-16%	?	4	?	-10%
COc1ccc(Br)cc1/C(C)=N/NC1=NCCN1	?	8.2µM*	-76*	15µM*	-6%
COc1ccc(C2C(C#N)=C(N)N(c3cccnc3)C3=C2C(=O)CC(C)(C)C3)cc1OC (stereo unspecified)	11%	23µM*	7	?	-1%
O=S(=O)(NCC1CCCO1)c1ccc(S(=O)(=O)N(Cc2ccccn2)C2CC2)cc1 (stereo unspecified)	8%	-5%	-18	?	9%
CCOc1cc(/C=N/NC(=O)C(=O)NC)cc(Br)c1O	-13%	1%	9	-3%	-3%
CCN(CC)CCNC(C(=O)Nc1cccc(C(C)=O)c1)c1ccccc1 (stereo unspecified)	15%	12%	8	?	23%
